From the supplement of paper PMC7156485

Experiments:
Conditions in all cases: concentration: 10 µM; 24 h
HCC1569 [1] = test: cell number relative to DMSO (% of DMSO); higher = more cells (less growth inhibition / toxicity)
Outline: (§1)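 Cells were seeded at 800 per well in 384-well plates with RPMI containing 10% FBS; both HCC1569 and TDF lines were used. Compounds were added at 10 µM for 24 h at 37 °C, in triplicate, before fixation in 3.7% formaldehyde and staining with a rabbit anti-H1.0 antibody, an AlexaFluor 647 secondary and DAPI. H1.0 nuclear intensity or cell number is reported as percent of the plate control using the median of replicates, and HCC1569 values were smoothed for positional effects.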

TDF [2] = test: as above
Outline: as §1

TDF [3] = test: H1.0 immunofluorescence intensity relative to DMSO (% of DMSO); higher = stronger H1.0 induction, active = 120 or more
Outline: as §1

HCC1569 [4] = test: H1.0 immunofluorescence intensity relative to DMSO (% of DMSO); higher = stronger H1.0 induction, active = 140 or more
Outline: as §1
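For H1.0 immunofluorescence intensity relative to DMSO in this document: TDF is a line of transformed human dermal fibroblasts of mesenchymal origin.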
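For cell number relative to DMSO in this document: TDF denotes transformed human dermal fibroblasts of mesenchymal origin.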

## COc1ccc(CC[C@H]2CCC[C@@H](CCc3ccc(OC)cc3)N2C[C@@H](O)CO)cc1.Cl
HCC1569 [1]
  cell number: 101
TDF [2]
  cell number: 103
TDF [3]
  H1.0 immunofluorescence intensity: 93.3 (inactive)
HCC1569 [4]
  H1.0 immunofluorescence intensity: 92.7 (inactive)

## COc1ccc(CN2CCN(C(c3ccc(F)cc3)c3ccc(F)cc3)CC2)c(OC)c1OC [Lomerizine]
HCC1569 [1]
  cell number: 102
TDF [2]
  cell number: 98.8
TDF [3]
  H1.0 immunofluorescence intensity: 92.3 (inactive)
HCC1569 [4]
  H1.0 immunofluorescence intensity: 105 (inactive)

## CCCC(CCC)C(=O)O [Valproic acid]
HCC1569 [1]
  cell number: 100
TDF [2]
  cell number: 111
TDF [3]
  H1.0 immunofluorescence intensity: 97 (inactive)
HCC1569 [4]
  H1.0 immunofluorescence intensity: 105 (inactive)

## Cc1scc2c1N(C(=O)CN1CCN(C)CC1)c1ccccc1NC2=O.Cl.Cl [Telenzepine.2HCl]
HCC1569 [1]
  cell number: 101
TDF [2]
  cell number: 99.1
TDF [3]
  H1.0 immunofluorescence intensity: 96.6 (inactive)
HCC1569 [4]
  H1.0 immunofluorescence intensity: 103 (inactive)

## C[N+](C)(C)CCO.[Br-] [Choline bromide]
HCC1569 [1]
  cell number: 104
TDF [2]
  cell number: 108
TDF [3]
  H1.0 immunofluorescence intensity: 96.9 (inactive)
HCC1569 [4]
  H1.0 immunofluorescence intensity: 98 (inactive)

## CCCCCC=CCC=CCCCCCCCC(=O)O [9(E),12(E)-Octadecadienoic acid]
HCC1569 [1]
  cell number: 96.5
TDF [2]
  cell number: 107
TDF [3]
  H1.0 immunofluorescence intensity: 100 (inactive)
HCC1569 [4]
  H1.0 immunofluorescence intensity: 108 (inactive)

## O=C1OC(CN2CCOCC2)CN1/N=C/c1ccc([N+](=O)[O-])o1 (stereo unspecified)
HCC1569 [1]
  cell number: 102
TDF [2]
  cell number: 96.5
TDF [3]
  H1.0 immunofluorescence intensity: 96.7 (inactive)
HCC1569 [4]
  H1.0 immunofluorescence intensity: 104 (inactive)

## O=c1cc(-c2ccccc2)oc2cc(O)cc(O)c12 [Chrysine]
HCC1569 [1]
  cell number: 101
TDF [2]
  cell number: 99.8
TDF [3]
  H1.0 immunofluorescence intensity: 93.8 (inactive)
HCC1569 [4]
  H1.0 immunofluorescence intensity: 92.7 (inactive)

## CCN(CC)CCCCCCCCOC(=O)c1cc(OC)c(OC)c(OC)c1.Cl [TMB-8 hydrochloride]
HCC1569 [1]
  cell number: 105
TDF [2]
  cell number: 105
TDF [3]
  H1.0 immunofluorescence intensity: 99.8 (inactive)
HCC1569 [4]
  H1.0 immunofluorescence intensity: 84.2 (inactive)
